Measurements taken from PMC12215968.

Biological target: SERBP1 (UniProt Q8NC51)
Experiment: cross-linking mass spectrometry
Details: TSTO, in cells

Chain of YWHAQ, P27348 (P27348 whole entry): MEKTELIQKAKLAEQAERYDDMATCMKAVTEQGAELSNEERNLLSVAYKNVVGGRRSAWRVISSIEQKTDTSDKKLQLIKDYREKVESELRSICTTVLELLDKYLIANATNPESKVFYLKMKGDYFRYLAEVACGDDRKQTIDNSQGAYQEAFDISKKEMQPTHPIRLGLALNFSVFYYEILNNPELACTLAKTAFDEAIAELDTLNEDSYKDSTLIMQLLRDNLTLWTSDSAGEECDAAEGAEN
Chain of YWHAB, P31946 (P31946 whole entry): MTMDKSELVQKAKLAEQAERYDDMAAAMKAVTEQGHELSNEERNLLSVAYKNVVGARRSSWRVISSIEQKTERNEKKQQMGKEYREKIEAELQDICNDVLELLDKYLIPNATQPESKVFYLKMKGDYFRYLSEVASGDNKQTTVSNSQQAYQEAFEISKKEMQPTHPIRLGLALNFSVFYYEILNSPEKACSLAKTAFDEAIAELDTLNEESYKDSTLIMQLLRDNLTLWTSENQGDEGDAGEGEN
Chain of YWHAG, P61981 (P61981 whole entry): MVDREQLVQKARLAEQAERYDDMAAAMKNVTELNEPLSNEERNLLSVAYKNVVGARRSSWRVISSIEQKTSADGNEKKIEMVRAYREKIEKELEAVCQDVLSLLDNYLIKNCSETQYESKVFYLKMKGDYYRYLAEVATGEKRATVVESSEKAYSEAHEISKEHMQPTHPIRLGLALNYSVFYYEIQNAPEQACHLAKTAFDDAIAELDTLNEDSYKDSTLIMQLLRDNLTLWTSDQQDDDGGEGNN

Row | Substance | cross-linked residues
1 | RPS15, P62841 | K58 - K327
2 | RPL23A, P62750 | K30 - K68
3 | RPL34, P49207 | K115 - K37
4 | RPS28, P62857 | K16 - K140
5 | RPS10, P46783 | K107 - K299
6 | RPS3, P23396 | K108 - K236

Biological target: YWHAE (UniProt P62258)
Experiment: cross-linking mass spectrometry
Details: TSTO, in cells

Chain of YWHAE (P62258 whole entry): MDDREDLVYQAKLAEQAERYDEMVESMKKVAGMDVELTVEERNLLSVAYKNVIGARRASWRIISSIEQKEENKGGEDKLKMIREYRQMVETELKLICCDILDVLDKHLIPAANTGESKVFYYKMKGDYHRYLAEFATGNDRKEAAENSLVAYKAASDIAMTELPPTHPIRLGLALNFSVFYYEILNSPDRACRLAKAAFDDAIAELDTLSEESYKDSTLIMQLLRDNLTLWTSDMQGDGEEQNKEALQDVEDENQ

Row | Substance | cross-linked residues
7 | YWHAB, P31946 | K70 - K12
8 | YWHAQ, P27348 | K68 - K12
9 | YWHAG, P61981 | K69 - K12
